HT1080-NT tox: kills 2HG-producing HT-1080-NT fibrosarcoma cells; HT-1080-NT fibrosarcoma viability, CellTiter-Glo ATP luminescence, 48 h; Potency, µM (titrated, usually from 46.1 µM), inactives show at the top dose activity, negative = less viability, actives largely listed as cytotoxic; 360,000 tested, 1.6% active; AID 686970;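 also: NT is the 2HG producing partner of a matched IDH1 knockdown line; potency is read from the fitted curve at half-maximal effect; 0% = DMSO-treated cells and -100% = media-only wells without cells; nearly all actives have a fitted effect of over 55% in size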
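A 48-hour cytotoxicity screen used HT-1080-NT cells plated 2 hours before compound delivery. ATP-based CellTiter-Glo luminescence measured viability, normalized to DMSO and no-cell controls.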
IL1B secr inh: inhibitors of inflammasome signaling (IL-1 beta secretion); THP-1 LPS/ATP IL-1B secretion, AlphaLISA, 16 h; hits give low values; activity change, % at 57.5 µM; 360,000 tested, 4.7% active; AID 743279; in the data active = activity change below about -50%; inconclusive = mostly about -30% to -49%
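Secreted IL-1B measured by AlphaLISA bead assay after 16 h compound exposure of THP-1 cells; compounds (final up to 57.5 uM) added 1 h before LPS (250 ng/mL) and ATP (1.25 mM) stimulation; lower signal means less secretion.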
DT40 TDP1 no CPT: qHTS for Inhibitors of human tyrosyl-DNA phosphodiesterase 1 (TDP1): qHTS in cells in absence of CPT; DT40 Tdp1-/- hTDP1 cells, no CPT, ATP luminescence, 48 h; Potency, µM (top dose mostly 46.2 µM), for the others: at the top dose activity change, negative = growth inhibition, most hits filed as inhibitors; 420,000 tested, 15% active; also: potency is read from the fitted curve at half-maximal effect; nearly all actives have a fitted effect of over 55% in size
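Luminescent ATP content (CellTiter-Glo) served as the growth readout. Knockout chicken DT40 cells expressing human TDP1 were exposed to compounds without camptothecin for a minimum 48 hr at 37 °C.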
TDP1 cell CPT: growth inhibition of DT40 Tdp1-/-;hTDP1 cells with camptothecin (screen for TDP1 inhibitors); chicken DT40 Tdp1-/-;hTDP1 cells + 20 nM CPT, ATP luminescence, 48 h; Potency, µM (titrated, usually from 46.2 µM), for the others: at the highest dose activity change, negative = growth inhibition, most hits filed as inhibitors; 420,000 tested, 12% active; also: potency is read from the fitted curve at half-maximal effect; nearly all actives have a fitted effect of over 55% in size
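Chicken DT40 Tdp1-/- cells stably complemented with human TDP1 were seeded at 400 cells/well in medium containing 20 nM camptothecin, exposed to pin-transferred compounds, and grown at 37 °C for at least 48 hr. Viability was read as ATP luminescence.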
HT1080 IDH1KD tx: HT-1080 IDH1 knockdown cell toxicity (counter line) | HT-1080 IDH1 knockdown viability, ATP luminescence, 48 h | Potency, µM (series often up to 46.1 µM), for the others: at the highest dose activity, negative = toxicity, usual class: cytotoxic | 360,000 tested, 2% active | AID 686971;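 also: potency is read from the fitted curve at half-maximal effect; 0% = DMSO wells and -100% = cell-free medium wells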
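Using the IDH1-knockdown HT-1080 line run in the same batch and compound series as the NT line, viability after 48 h at 37 °C was determined by CellTiter-Glo luminescence and expressed as % activity.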
An asterisk follows results filed as active; ? = inconclusive; / = no result shown; [ ] = another dose, or the depositor's remark. Shown are actives, neighbours in structure and some others; about 19% of the full set was active somewhere. Unless noted, calls follow the shape of the dose curve; as a rule, active = well fitted curve in the direction sought with a large enough effect; inconclusive = small, poorly fitted or top-dose-only effect, or another doubt; inactive = no such curve, though single readings can be large; an effect the other way counts as inactive or inconclusive. Unless noted, % is scaled to controls: 0 for no effect and ±100 for the full control effect.

SMILES	HT1080-NT tox	IL1B secr inh	DT40 TDP1 no CPT	TDP1 cell CPT	HT1080 IDH1KD tx
C#CCOCCOCCOCCNc1nc(N2CCN(C(=O)CCCCCCCCCCNC(=O)[C@H](CCCCN)n3cc(C)nn3)CC2)nc(N2CCN(C(=O)CCCCCCCCCCNC(=O)[C@H](CCCCN)n3cc(CCCC(=O)O)nn3)CC2)n1	1%	0	-7%	-4%	3%
COc1ccc(N2CCN(C(=O)c3cccc(F)c3)CC2)c([N+](=O)[O-])c1	8%	-52*	?	?	1%
COc1ccc(-c2nc(-c3ccccc3)ncc2S(C)(=O)=O)cc1	12%	17	?	?	1%
CCC(=O)Nc1nnc(SCC(=O)NCC2CCCO2)s1 (stereo not drawn)	?	-6	0.29µM*	-15%	?
Cc1ccccc1-n1c(SCC(=O)NC2CCS(=O)(=O)C2)nc2ccccc2c1=O (stereo not drawn)	2%	-6	?	?	-1%
CC(C)N(c1ccccc1)c1ccc(NC(=O)[C@@H]2O[C@H](CO)[C@@H](O)[C@H]2O)cc1	21%	10	?	21µM*	0%
CC1=CC2=NC(=O)/C(=C\c3cccn3CCOc3ccc(C)c(C)c3)C(=N)N2O1	-11%	-60*	?	?	-5%
Cc1ccc(CNC(=O)CCC(=O)N2CCSc3ccccc32)cc1	/	/	23µM*	?	/
COc1ccc2cc3c(N)nn(C(=O)c4ccc(F)cc4Cl)c3nc2c1	/	/	8.2µM*	9.2µM*	/
COc1ccc(CC(=O)Nc2sc3c(c2C(=O)Nc2ccccc2)CCCCC3)cc1	/	/	?	-69%	/
O=C(Nc1nc2ccccc2s1)c1ccccc1	-2%	1	-25%	?	-12%
N#CCCn1c(=O)c(-c2ccccc2)nc2cnc(N3CCOCC3)nc21	/	/	-12%	-9%	/
OC(CN1CCN(c2ccc(C(F)(F)F)cn2)CC1)c1ccccc1 (stereo not drawn)	-8%	-22	?	-12%	-23%
Cc1cc(-c2nnc(CCC(=O)N(CC3CCC3)CC3CCCO3)o2)no1 (stereo not drawn)	19%	5	-15%	?	14%
Cc1[nH]n(C(N)=S)c(=O)c1N=Nc1ccc(S(=O)(=O)N2CCCCCC2)cc1	-3%	0	21µM*	?	-1%
Cc1nnc(SCC(=O)Nc2cccc(S(=O)(=O)N3CCCC3)c2)n1C1CC1	10%	-6	29µM*	-14%	5%
CCOC(=O)C1(Cc2ccc(OC)cc2)CCN(C(=O)c2cc(C)nn2C)CC1	?	22	18µM*	23µM*	15µM*
CCCCCCCCN1C(=O)[C@H](CC(=O)NCCCOC)C[C@@]2(C(=O)OC)CCCCC=C12	-13%	-6	16µM*	?	-16%
O=[N+]([O-])c1ccccc1S(=O)c1ccccc1[N+](=O)[O-]	21µM*	219	16µM*	10µM*	?
COc1cccc(-c2nc(CS(=O)CC(=O)NCCc3ccccc3)c(C)o2)c1 (stereo not drawn)	-4%	30	?	?	-2%
O=C(NCC1CCCO1)c1ccc(NC(=O)c2ccc([N+](=O)[O-])cc2)cc1 (stereo not drawn)	-1%	12	-20%	-2%	-2%
COc1ccccc1NC(=O)Nc1nc(C(C)(C)C)cs1	?	-83*	-23%	16µM*	-28%
COc1ccc(OC)c(CCNC(=O)CCCn2c(=O)c3cccn3c3ccc(F)cc32)c1	/	/	9.2µM*	18µM*	/
Cc1ccc2oc(-c3ccc(NC(=O)c4oc5ccc(Cl)cc5c4C)cc3)nc2c1	/	/	3%	0%	/
CC(C)(C)c1ccc(OCCC(=O)NNC(=O)c2ccncc2)cc1	-2%	-1	10%	2%	0%
SMILES	HT1080-NT tox	IL1B secr inh	DT40 TDP1 no CPT	TDP1 cell CPT	HT1080 IDH1KD tx
O=C(c1ccc(Br)o1)N1CCN=C1SCc1cccnc1	17%	-54*	-13%	?	-3%
Cc1cccc(C)c1NC(=S)N(CCCN1CCN(C)CC1)Cc1cccs1	1%	-4	10%	2%	5%
O=C(CCl)Nc1cccc(S(=O)(=O)N2CCCCCC2)c1	?	-102*	5.2µM*	4.1µM*	18µM*
N#C/C(=C\C=C\c1ccccc1)C(=O)NCc1cccnc1	?	-89*	29µM*	26µM*	?
COc1cc(OC)cc(-c2c(-c3ccc(F)cc3)c3cc(-c4cnc(OC)nc4)ccc3n2C)c1	6%	6	13µM*	16µM*	2%
O=C(CCCOc1ccccc1)NNC(=O)c1ccncc1	9%	-11	-7%	0%	8%
N/C(Cc1nc(-c2ccc(F)cc2)cs1)=N\O	13%	-54*	-11%	-15%	3%
COc1ccc(NC(=O)C2CCN(Cc3cnn(-c4ccccc4)c3-n3cccc3)CC2)cc1OC	-16%	?	?	?	-15%
CCOc1ccc(/C=N/NC(=O)c2c(-c3ccccc3)noc2C)cc1	19%	41	-30%	14%	15%
Nc1nc2ccccc2n1S(=O)(=O)c1ccc([N+](=O)[O-])cc1	-28%	10	21µM*	29µM*	?
CC1=C(C(=O)N2CCCCCC2)CC(CC(=O)NCc2ccco2)C(=O)N1Cc1ccccc1 (stereo not drawn)	8%	-25	7%	2%	16%
